± gives the standard deviation. Whole data set: some 6,200 sequences, median “pre-steady-state target cleavage rate” near 0.29, cut for the highest 2% near 2. The list comes from a sample in which the highest values are over-represented; it also holds similar and randomly drawn sequences.
Test system: MIWI (PIWIL1) piRISC loaded with piRNA #1 (30 nt)
Test: pre-steady-state target cleavage rate (min^-1); MIWI and MILI are mouse PIWI proteins and EfPiwi is from a freshwater sponge; tags in brackets are library labels; higher = faster piRNA-guided slicing of the target
Details: guide: piRNA #1 5'p-UGAGGUAGUAGGUUGUAUAGUAUCCAGAGG; auxiliary factor: 500 nM mouse GTSF1
Procedure: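 Cleave-'n-Seq: a library of target RNAs (target site embedded in constant flanks, ACAGCATTCCGCGTTAGTGATATCCG... 5' flank; DNA-blocked outside the site) at 0.1 nM was incubated with 1 nM active mouse MILI or MIWI piRISC (synthetic 5'-monophosphorylated piRNA guide) with or without 500 nM mouse GTSF1 at 33 °C for 1 min to 16 h. Uncleaved targets were sequenced and normalised to non-target controls, and the pooled three trials were fitted to a burst-and-steady-state model to give the pre-steady-state cleavage rate (min^-1; k3 is constrained to at most 1e-4). Sequence is the target site only; target names encode pairing extent (gX:gY) and contiguous / 1-mismatch / 2-mismatch / bulge geometry. Fits with R² ≤ 0 are excluded.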

In order of rising “pre-steady-state target cleavage rate” value:
1. GCUCUGGAUACUAUACUAACCUACUACCUCA  0.00667 ± 0.0041
2. GGAGACCUAACUAUACAACCUAGUUCCUCA  0.0155 ± 0.0059
3. GGAGUGGAUAGUAUACAACCUACUAGCUCA  0.0218 ± 0.0063
4. CCUCUGGAUACUAUUCAACCUAGUACCUCA  0.085 ± 0.021
5. GGAGACCUAUCUUUACAACCUACUACCUGA  0.101 ± 0.025
6. GGUCUGGAUACUAUUCAACCUACAACCUCA  0.28 ± 0.033
7. CCUCUGGAUACUAUAGAACCUACUACCACA  0.372 ± 0.042
8. GCUCUGGAUACUAUACAACGUACUUCCUCA  0.486 ± 0.045
9. GGAGACGAUUCAAUACAACCUACUACCUCA  0.502 ± 0.063
10. GGAGACCUAUCUAUACAACCUACUAGCUCA  0.517 ± 0.046
11. GGUCUGGAUACAAUACAACCUAGUACCUCA  0.562 ± 0.054
12. GGAGAGGAUACUAUACAACCUACUGACCUCA  0.576 ± 0.034
13. GGAGACGAUACUAUACUAGCUACUACCUCA  0.579 ± 0.048
14. GGAGAGGAUACUAUAGCAACCUACUACCUCA  0.61 ± 0.07
15. GGAGACCUUACUGUACAACCUACUACCUCA  0.655 ± 0.077
16. GGACUGGAUACUAUACAACCUACGUACCUCA  0.656 ± 0.089
17. GGAGACGAUACAAUUCAACCUACUACCUCA  0.664 ± 0.073
18. CCUCUGGAUACUAUACAACCUACUUCCUCA  0.668 ± 0.053
19. GGACUGGAAACUUUACAACCUACUACCUCA  0.689 ± 0.076
20. GGAGUGGAUACUAUACAACCUACGUACCUCA  0.712 ± 0.076
21. CCUCUGGAUACUUUACAACCUACUACCUGA  0.715 ± 0.1
22. GGACUGGAUACUUAUCAACCUACUACCUCA  0.719 ± 0.1
23. GGAGACGAUACUAUACAUGCUACUACCUCA  0.755 ± 0.037
24. GGAGACCUUACUAUACAACCUACCACCUCA  0.847 ± 0.06
25. GCUCUGGAUAGUAUUCAACCUACUACCUCA  0.849 ± 0.044
26. GGAGACGAAACUAUACAAGCUACUACCUCA  0.872 ± 0.057
27. GGAGAGGAUACUUUAGAACCUACUACCUCA  0.919 ± 0.051
28. GGUCUGGAUUCUAUAGAACCUACUACCUCA  0.979 ± 0.064
29. GCUCUCGAUACUAUACAACCUACAACCUCA  1.01 ± 0.078
30. GGAGACCAUACUAUUCAACCUACUACCACA  1.05 ± 0.078
31. CCUCUGGAUACUAUACUACCUACAACCUCA  1.08 ± 0.098
32. GCUCUGGAUACUAAAGAACCUACUACCUCA  1.17 ± 0.087
33. GCUCUGGAUACUUACAACCUACUACCUCA  1.18 ± 0.1
34. CCUCUGGAUACCUAUACAACCUACUACCUCA  1.18 ± 0.072
35. GGAGAGGAUACUAUUCAACCUACUACCUCA  1.23 ± 0.062
36. GGUCUGGAUACUAUACAACCUACUUACCUCA  1.23 ± 0.084
37. CCUCUGGAUACUAAACUACCUACUACCUCA  1.24 ± 0.098
38. GCUCUGCAUACUAUACAACCUACUACGUCA  1.24 ± 0.086
39. CCUCUGGAUACUUACAACCUACUACCUCA  1.3 ± 0.12
40. GCUCUGGAUACUAUUCAACCUACAACCUCA  1.3 ± 0.099
41. GGAGUGGUUUCUAUACAACCUACUACCUCA  1.32 ± 0.081
42. GGUCUGGAUACUAUACAACCUACUACUUCA  1.32 ± 0.095
43. GGACUCGAUACAAUACAACCUACUACCUCA  1.46 ± 0.095
44. GCUCUGGAUACUUAUACAACCUACUACCUCA  1.53 ± 0.084
45. GGUCAGGAUACUUUACAACCUACUACCUCA  1.54 ± 0.085
46. GGUCAGGAUACUAUACAUCCUACUACCUCA  1.54 ± 0.079
47. CCUCUGGAUACUAUACAACCUACAACCUCA  1.56 ± 0.1
48. GCUCUGGAUACUAUCACAACCUACUACCUCA  1.62 ± 0.12
49. CCUCUGGAUACUAUUCAACCUACAACCUCA  1.62 ± 0.13
50. GGACUGGAUACGAUACAACCUACUACCUCA  1.64 ± 0.1
51. GGACAGGAUACUAUUCAACCUACUACCUCA  1.69 ± 0.11
52. GGUCAGGAUACAAUACAACCUACUACCUCA  1.69 ± 0.1
53. GCUCUGGAUACGAUACAACCUACUACCUCA  1.7 ± 0.086
54. GGUCUGGAUACUAUGCAACCUACUACCUCA  1.73 ± 0.12
55. GGUCAGGAUACUAAACAACCUACUACCUCA  1.74 ± 0.096
56. GCUCAGGAUACUAUACAACCUACUACCACA  1.75 ± 0.1
57. GGUCUCGAUACAAUACAACCUACUACCUCA  1.77 ± 0.12
58. GGUCAGGAUACUAUUCAACCUACUACCUCA  1.79 ± 0.1
59. GGUCUGGAUACGAUACAACCUACUACCUCA  1.79 ± 0.11
60. CCUCUGGAUACUAUACAACCUACCUACCUCA  1.8 ± 0.11
61. GCUCAGGAUACUUUACAACCUACUACCUCA  1.81 ± 0.11
62. GGUCUCGAUACUAUACAACCUACUACCUCA  1.83 ± 0.12
63. GCUCUGGAUACUAUGCAACCUACUACCUCA  1.84 ± 0.1
64. GCUCAGGAUACUAUACAUCCUACUACCUCA  1.85 ± 0.099
65. GCUCUGGAUACUAUUCAACCUACUACCUCA  1.87 ± 0.11
66. CCACAGGAUACUAUACAACCUACUACCUCA  1.87 ± 0.13
67. CCUCUGGAUACUAUACAACCUACUACCUUCA  1.88 ± 0.12
68. GCCUCUGGAUACUAUACAACCUACUACCUCA  1.89 ± 0.12
69. GCUCAGGAUACAAUACAACCUACUACCUCA  1.9 ± 0.12
70. GCUCUGGAUACUAUACAACCUACUACCUUCA  1.9 ± 0.13
71. GCUCUCGAUAGUAUACAACCUACUACCUCA  1.95 ± 0.13
72. GCUCAGGAUACUAAACAACCUACUACCUCA  1.95 ± 0.12
73. CCUCUGGAUACUAUACAACCUACUACCUCA [g2:g30:cont:t1A]  1.96 ± 0.12
74. CCUCAGGAUACAAUACAACCUACUACCUCA  2.01 ± 0.12
75. CCUCAGGAUACUAUACAUCCUACUACCUCA  2.03 ± 0.12
76. UCUCUGGAUACUAUACAACCUACUACCUCA  2.04 ± 0.1
77. GCUCUCGAUACAAUACAACCUACUACCUCA  2.07 ± 0.12
78. CCUCAGGAUACUAAACAACCUACUACCUCA  2.07 ± 0.12
79. CCUCUGGAUACGAUACAACCUACUACCUCA  2.07 ± 0.11
80. GCUCAGGAUACUAUUCAACCUACUACCUCA  2.09 ± 0.13
81. CCUCUGGAUACUAUGCAACCUACUACCUCA  2.09 ± 0.13
82. GCUCUGGAUACUAUACAACCUACUUACCUCA  2.1 ± 0.13
83. CCUCAGGAUACUUUACAACCUACUACCUCA  2.1 ± 0.13
84. CUCUCUGGAUACUAUACAACCUACUACCUCA  2.1 ± 0.13
85. CCUCUGGUUACUAUUCAACCUACUACCUCA  2.15 ± 0.14
86. CCUCUCGAUACAAUACAACCUACUACCUCA  2.17 ± 0.14
87. CUCUGGAUACUAUACAACCUACUACCUCA  2.17 ± 0.14
88. CCUCUGGAUACUAUACAACCUACUUACCUCA  2.2 ± 0.14
89. CCUCAGGAUACUAUUCAACCUACUACCUCA  2.22 ± 0.14
90. GCUCUGGAUACUAUACAACCUACUACUUCA  2.26 ± 0.14
91. CCUCUGGAUACUAUACAACCUACUACUUCA  2.32 ± 0.16
92. CCUCAGGAUACUAUACAACCUACUACCACA  2.43 ± 0.17

Source: the supplement of paper PMC10338343
